The supplement of paper PMC9694430
Structures can show the parent of a compound that is named as a salt.

Tests used:
Experiment in all cases: thermal shift delta Tm vs DMSO control; higher = stronger stabilization (binding)
Details in all cases: 12.5 µM; protein concentration 2 µM
[1] = tested on: LOC_OS04G57630-cb004
In short: (§1)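 Heating from 25°C to 95°C at 0.05°C/s, fluorescence was recorded for 19.5 μl wells of 2 μM E. coli-expressed, purified rice kinase domain in 100 mM potassium phosphate pH 7.5, 150 mM NaCl, 10% glycerol and 5 × SYPRO Orange with compound in DMSO. Boltzmann fits gave melting temperatures for this differential scanning fluorimetry assay. The shift reported is the mean of three replicates against the DMSO-only protein.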

[2] = tested on: LOC_OS05G07850-cb002
In short: as §1

[3] = tested on: LOC_OS05G16824-cb004
In short: as §1

[4] = tested on: LOC_OS05G28520-cb001
In short: as §1

[5] = tested on: LOC_OS05G30820-cb001
In short: as §1

[6] = tested on: LOC_OS05G43570-cb004
In short: as §1

[7] = tested on: LOC_OS06G16330-cb003
In short: as §1

[8] = tested on: T1, LOC_OS06G22820-cb001
T1 sequence (whole entry): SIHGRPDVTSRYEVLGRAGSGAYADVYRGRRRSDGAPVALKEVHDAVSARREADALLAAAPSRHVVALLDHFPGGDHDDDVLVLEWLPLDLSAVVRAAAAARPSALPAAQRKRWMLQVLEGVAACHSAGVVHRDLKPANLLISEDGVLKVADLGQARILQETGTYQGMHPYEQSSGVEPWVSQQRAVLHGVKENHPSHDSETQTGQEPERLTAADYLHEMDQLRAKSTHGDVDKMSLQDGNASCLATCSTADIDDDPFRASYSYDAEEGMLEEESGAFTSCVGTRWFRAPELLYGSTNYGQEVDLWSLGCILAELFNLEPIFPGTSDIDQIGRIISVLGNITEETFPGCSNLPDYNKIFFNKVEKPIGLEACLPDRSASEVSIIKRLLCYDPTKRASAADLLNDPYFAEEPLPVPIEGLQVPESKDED
In short: as §1

[9] = tested on: LOC_OS07G06570-cb004
In short: as §1

[10] = tested on: LOC_OS07G07230-cb001
In short: as §1
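Note: purified Escherichia coli-expressed rice kinase domain construct.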

Chain of LOC_OS06G16330-cb003 (as listed by the source): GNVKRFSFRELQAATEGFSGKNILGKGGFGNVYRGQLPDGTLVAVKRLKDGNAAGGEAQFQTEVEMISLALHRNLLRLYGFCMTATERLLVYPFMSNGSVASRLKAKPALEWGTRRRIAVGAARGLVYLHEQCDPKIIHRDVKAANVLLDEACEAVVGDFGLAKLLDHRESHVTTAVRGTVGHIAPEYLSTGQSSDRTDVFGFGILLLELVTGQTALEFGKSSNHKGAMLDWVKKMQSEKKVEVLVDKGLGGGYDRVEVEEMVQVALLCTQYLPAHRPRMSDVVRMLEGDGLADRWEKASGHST

Compound | thermal shift delta Tm [1] [°C] | thermal shift delta Tm [2] [°C] | thermal shift delta Tm [3] [°C] | thermal shift delta Tm [4] [°C] | thermal shift delta Tm [5] [°C] | thermal shift delta Tm [6] [°C] | thermal shift delta Tm [7] [°C] | thermal shift delta Tm [8] [°C] | thermal shift delta Tm [9] [°C] | thermal shift delta Tm [10] [°C]
CN(C)Cc1cccc(N/C(=C2\C(=O)Nc3cc(C(N)=O)ccc32)c2ccccc2)c1 | 0.27 | 5.34 | 2.95 | 0.22 | 0.46 | 0.7 | 0.53 | 0.79 | 1.03 | 0.16
Nc1nccc(Oc2ccc3c(C(=O)Nc4cccc(C(F)(F)F)c4)cccc3c2)n1 | 0.43 | -1.62 | -1.01 | 0.93 | 0.73 | 0.58 | 0 | 0.99 | 1.61 | 0.15
O=C(NCc1cccc(O)c1)Nc1nc(-c2ccncc2)cs1 | 1.08 | 3.27 | -3.55 | 0.81 | 0.5 | 1.02 | 0.47 | 0.43 | 1.09 | 0.35
N#CCNC(=O)c1ccc(-c2ccnc(Nc3ccc(N4CCOCC4)cc3)n2)cc1 [Momelotinib (CYT387)] | 3.11 | 11.6 | 3.39 | 0.59 | 0.75 | 0.76 | 7.69 | 0.49 | 0.77 | 0.53
N#Cc1ccc2[nH]c(O)c(-c3ccc(CN4CCOCC4)cn3)c2c1 | 0.29 | 2.86 | 1.38 | 0.81 | 0.35 | 0.3 | -0.35 | 0.74 | 1.19 | 0.07
COc1ccc(Cl)c(Nc2nc3ccccc3nc2NS(=O)(=O)c2cccc(NC(=O)C(C)(C)N)c2)c1 [Pilaralisib (XL147)] | 2.01 | 2.9 | 2.11 | 0.49 | 0.75 | 1.75 | 1.96 | 2.03 | 0.12 | 0.54
COc1c(C)c(C(=O)c2ccc(N)c(C(=O)O)c2)n2ccccc12 | 0.19 | 0.78 | -2.73 | 0.86 | 0.51 | 0.58 | -0.18 | 0.47 | 1.2 | 0.36
Cc1cc(Nc2cc(N3CCN(C)CC3)nc(/C=C/c3ccccc3)n2)n[nH]1 | 3.73 | 11.7 | 11.2 | 7.06 | 1.8 | 0.82 | 5.06 | 0.17 | 1.23 | 0.9
O=C(NCCO)c1cccc(-c2cc(Nc3ccc(OC(F)(F)F)cc3)ncn2)c1 | -0.03 | 1.54 | 0.97 | -0.03 | 0.29 | 0.15 | 1.76 | 0.84 | 0.21 | -0.33
FC(F)c1nc2ccccc2n1-c1nc(N2CCOCC2)nc(N2CCOCC2)n1 | 0.39 | 0.04 | 1.24 | 0.54 | 0.54 | 0.5 | 0.49 | 0.93 | 0.84 | 0.3
Cc1ccc(F)c(NC(=O)Nc2ccc(-c3cccc4[nH]nc(N)c34)cc2)c1 [Linifanib (ABT-869)] | 0.74 | 4.63 | 1.86 | 0.75 | 0.85 | 0.9 | 3.55 | 0.6 | 0.72 | 0.93
Nc1ncnc2c1c(-c1cnc3[nH]ccc3c1)nn2C1CCCC1 | 0.91 | 4.79 | 1.22 | 0.54 | 0.76 | 1.19 | 3.18 | 0.34 | 0.72 | 0.21
CNC(=O)c1cc(Oc2ccc(NC(=O)Nc3ccc(Cl)c(C(F)(F)F)c3)cc2)ccn1 [Sorafenib Tosylate] | 1.2 | 9.63 | 1.35 | 1.33 | 0.5 | 1.5 | 1.91 | 2.15 | 1.66 | 0.6
COc1cccc2cc(-c3nc([C@H]4CC[C@H](C(=O)O)CC4)n4ncnc(N)c34)[nH]c12 | 0.17 | 3.87 | -4.58 | 0.34 | 0.73 | 0.5 | -0.07 | 0.66 | 0.52 | 0.08
Cc1cccc(CC(=O)N2CCc3c2ccc(-c2cn(C)c4ncnc(N)c24)c3F)n1 | 1.09 | 2.24 | 0.43 | 0.62 | 0.47 | 0.42 | 1.13 | 0.75 | 1.03 | 1.75
CCn1nc(C2CCN(C(=O)CCO)CC2)nc1-c1cnc(N)c(-c2nnc(C(C)(C)C)o2)n1 | 0.47 | 8.76 | 1.95 | 0.66 | 0.58 | 0.43 | 5.59 | 0.93 | 0.86 | 0.4
C=CC(=O)N1CCC[C@@H](n2nc(-c3ccc(Oc4ccccc4)cc3)c3c(N)ncnc32)C1 | 1 | 6.56 | 1.31 | -0.3 | 0.44 | 0.27 | 1.99 | 0.54 | 0.5 | 0.64
COc1cc(N2CCC(N)CC2)ccc1Nc1ncc(Cl)c(-c2c[nH]c3ccccc23)n1 | 4.46 | 13.4 | 8.24 | 1.74 | 2.33 | 1.06 | 10.4 | 0.85 | 2.26 | 1.14
COCCNCc1ccc(-c2cc3nccc(Oc4ccc(NC(=O)C5(C(=O)Nc6ccc(F)cc6)CC5)cc4F)c3s2)nc1 [Sitravatinib (MGCD516)] | 7.89 | 14.5 | 10.7 | 7.64 | 0.29 | 0.73 | 9.07 | 0.6 | 0.67 | -0.46
CC(C)(C)S(=O)(=O)c1ccc2nccc(Nc3n[nH]c4ccc(F)cc34)c2c1 | 0.34 | 2.55 | -0.25 | -0.33 | 0.52 | 0.22 | 0.6 | 0.36 | 0.6 | 0.92

Compound | thermal shift delta Tm [1] [°C] | thermal shift delta Tm [2] [°C] | thermal shift delta Tm [3] [°C] | thermal shift delta Tm [4] [°C] | thermal shift delta Tm [5] [°C] | thermal shift delta Tm [6] [°C] | thermal shift delta Tm [7] [°C] | thermal shift delta Tm [8] [°C] | thermal shift delta Tm [9] [°C] | thermal shift delta Tm [10] [°C]
NC(=O)c1cnc2[nH]ccc2c1N[C@@H]1[C@@H]2CC3C[C@H]1C[C@@](O)(C3)C2 | 1.22 | 12.5 | 8.26 | 0.32 | 2.71 | 0.73 | 5.88 | 0.43 | 1.29 | 0.84
COc1cc2ncnc(Nc3ccc(O)c(Br)c3)c2cc1OC | 0.28 | 12 | -0.59 | 0.86 | 0.54 | 0.23 | 5.86 | 0.8 | 1.76 | 0.01
CNC(=O)c1ccccc1Sc1ccc2c(/C=C/c3ccccn3)n[nH]c2c1 [Axitinib] | 0.24 | 5.45 | 0.17 | -0.35 | 0.45 | 0.48 | 2.75 | 0.73 | 1.05 | 0.76
CCC(=O)Nc1cccc(Oc2nc(Nc3ccc(N4CCN(C)CC4)cc3OC)ncc2Cl)c1 | 0.17 | 5.91 | -0.12 | 0.72 | 0.41 | 0.44 | 0.62 | 0.4 | 0.81 | 0.4
O=c1c(O)c(-c2ccc(O)c(O)c2)oc2cc(O)cc(O)c12 [Quercetin] | 0.22 | 10.2 | 3.82 | 0.95 | 0.67 | 1.19 | 5.31 | 1.15 | -0.26 | -0.07
NC[C@@](O)(c1ccc(Cl)cc1)c1ccc(-c2cn[nH]c2)cc1 | 0.11 | 1.75 | 0.67 | 0.5 | 0.47 | 2.11 | 0.77 | 0.65 | 0.91 | 0.04
CO[C@H]1C[C@@H]2CC[C@@H](C)[C@@](O)(O2)C(=O)C(=O)N2CCCC[C@H]2C(=O)O[C@H]([C@H](C)C[C@@H]2CC[C@@H](OC(=O)C(C)(CO)CO)[C@H](OC)C2)CC(=O)[C@H](C)/C=C(\C)[C@@H](O)[C@@H](OC)C(=O)[C@H](C)C[C@H](C)/C=C/C=C/C=C/1C | -0.25 | 0.18 | -4.25 | 0.46 | 0.38 | 0.24 | -0.27 | 0.76 | 0.91 | 0.12
Cc1ccc(CNc2ncnc3ccc(-c4ccc(CO)o4)cc23)o1 | 2.38 | 4.33 | -5.36 | -0.16 | 0.29 | 0.04 | 2.56 | 0.43 | 1.5 | 0.62
CO[C@@H](C(=O)N1Cc2[nH]nc(NC(=O)c3ccc(N4CCN(C)CC4)cc3)c2C1)c1ccccc1 | 2.02 | 6.58 | 5.14 | 0.31 | 0.48 | 0.25 | 7.87 | 2.69 | 0.66 | 0
CC(C)CC(=O)Nc1n[nH]c2c1CN(C(=O)C1CCN(C)CC1)C2(C)C | 0.48 | 0.58 | 0.18 | 0.19 | 0.53 | 0.86 | -0.05 | 3.38 | 0.44 | 0.05
CCN1CCN(Cc2ccc(Nc3ncc(F)c(-c4cc(F)c5nc(C)n(C(C)C)c5c4)n3)nc2)CC1 | 1.35 | 12.6 | 3.33 | 0.73 | 0.2 | 0.41 | 6.17 | 0.41 | 1.14 | 0.37
CCN1C(=O)CNc2ncc(-c3ccc(-c4nc[nH]n4)nc3C)nc21 | -0.18 | 0.15 | -3.58 | 0.29 | 0.42 | -0.33 | -0.44 | 0.23 | 0.95 | 0.66
O=c1cc(-c2cccc3c2Sc2ccccc2S3)oc(N2CCOCC2)c1 | -0.22 | 0.85 | 0.1 | 0.74 | 0.44 | 0.13 | -0.34 | 0.79 | 0.35 | -0.3
CC(C)(C#N)c1ccc(N2C(=O)OCc3cnc4ccc(-c5cnc6ccccc6c5)cc4c32)cc1 | 0.16 | 1.96 | -0.65 | 0.5 | 0.58 | 0.71 | 0.44 | 0.89 | 1.76 | 0.63
NC1(c2ccc(-c3nc4ccn5c(=O)[nH]nc5c4cc3-c3ccccc3)cc2)CCC1 | -0.22 | 1.31 | -1.83 | 0.28 | 0.4 | 0.14 | 0.62 | 0.61 | 0.66 | 0.17
N#C/C(=C(/N)Sc1ccc(N)cc1)c1ccccc1C(F)(F)F | -0.02 | -0.43 | -2.13 | 0.13 | 0.55 | -0.02 | -0.1 | 0.8 | 0.09 | 0.16
CC(C)c1cnn2c(NCc3ccccc3-n3cccn3)nc(OC3CCCNC3)nc12 (stereo not given) | 0.19 | 0.48 | 1.46 | 0.66 | 0.31 | 0.57 | 0.17 | 1.22 | 0.4 | -0.33
CNC(=O)c1cc(Oc2ccc(NC(=O)Nc3ccc(Cl)c(C(F)(F)F)c3)c(F)c2)ccn1 [Regorafenib (BAY 73-4506)] | 0.11 | 1.47 | -2.37 | 0.42 | 0.34 | 0.38 | -0.02 | 0.83 | 0.59 | 0.35
N#Cc1c(O)c2c(-c3ccc(-c4ccccc4O)cc3)csc2[nH]c1=O | 0.93 | 0.59 | -0.44 | 1.06 | 0.78 | 1.18 | 1.03 | 0.91 | 1.2 | 0.19
Cc1cc(O)c(-c2ccc([C@@H](C)CN)cc2)c2c1[nH]c(=O)c1sccc12 [OTS514 hydrochloride] | 0.19 | 5 | -0.88 | 0.49 | 0.55 | 0.45 | 1.74 | 0.65 | 1.65 | 0.6
